# “And” between values parts separate entries of the source, which are not always exact repeats. Equal values may be shown once.
# Target: Hexose transporter 1 (Plasmodium falciparum) (UniProt O97467)
# Assay: ST_JUDE_LEISH: Cytotoxicity at 2uM final concentration against transgenic Leishmania Mexicana promastigotes LmPfHT that are glucose transport deficient and complemented with the Plasmodium falciparum hexose transporter. Activity is measured by DNA content using SYBR green in vitro
# Format: functional
row,SMILES,inhibition
1,O=C(N[C@H]1CCN(Cc2ccc(OC3CCN(Cc4ccccc4)CC3)c(Cl)c2)C1)c1ccc(Cl)c(Cl)c1,2.06%
2,COC(=O)c1ccc2[nH]cc(C3CCN(CCC4CCN(C(=O)/C=C/c5ccc(Cl)c(Cl)c5)CC4)CC3)c2c1,4.72%
3,COc1ccc(CNCc2cccc(-c3ccc(-c4nc5cccc(C)c5[nH]4)s3)c2)cc1,2.97%
4,O=C(NCCCCCN1CCC(c2c[nH]c3ccccc23)CC1)c1ccc(-c2cccnc2)cc1,0.85%
5,COc1cc(F)c2ncc(Cl)c([C@H](O)CN3CCC(NCc4cc5c(cn4)OCCO5)CC3)c2c1,7.47%
6,CC(C)[C@@H](C(=O)NCc1cccc(C(F)(F)F)c1)N1C(=O)CCC1C(=O)Nc1ccc([N+](=O)[O-])cc1 (stereo not given in full),1.67%
7,Cc1ccc2nc(-c3ccc(C(=O)NC4CCN(Cc5ccccc5)CC4)cc3)[nH]c2c1C,7.69%
8,O=C(NCCCN(Cc1ccc(F)cc1)c1ccccn1)C(c1cc2ccccc2o1)N1CCN(C(c2ccccc2)c2ccccc2)CC1 (stereo not given),3.69%
9,Cc1cc(-c2ccc(NC(=O)Nc3ccc4nccc(N5CCN(C)CC5)c4c3)cc2C)cc(C)n1,5.84%
10,COc1ccc(-c2ccccc2CNc2nc(NCCc3ccc(O)cc3)nc(N3CCNCC3)n2)cc1,-0.55%
11,COc1ccc2nccc([C@@H](O)CN3CCC(NCc4cn5cc(F)ccc5n4)CC3)c2c1,2.19%
12,Fc1cccc(Nc2nc(NCCc3ccc(Cl)cc3)nc(Nc3cccc(F)c3)n2)c1,2.12%
13,COc1ccc(CN2CCC(N3CC(c4ccccc4)(c4ccccc4)OCC3=O)C2)c(O)c1 (stereo not given),-0.28%
14,COc1ccc(CN(C)CCCCc2ccc(NC(=O)COc3cccc4sc5ccccc5c(=O)c34)cc2)cc1OC,-3.06%
15,COc1cccc(C(=O)NCCc2cccc(Cl)c2)c1OCc1ccccc1,-0.53%
16,CC(C)COc1ccc(C(O)C(CN2CCCCC2)c2ccccc2)cc1 (stereo not given),1.93%
17,CCOC(=O)Nc1cc(-c2csc(N=C(N)N)n2)cc([N+](=O)[O-])c1,0.58%
18,COc1ccc(CC2(c3ccc(F)cc3)N=C(N)N(CCCc3cccnc3)C2=O)cc1 (stereo not given),1.49%
19,CCOc1ccc(-c2nonc2NC(=O)c2ccccc2F)cc1OCC,1%
20,Cc1cccc2nc(-c3ccc(-c4ccc(NC(=O)Nc5ccc(F)c(F)c5F)cc4)s3)[nH]c12,0.06%

row,SMILES,inhibition
1,CN1CCCc2ccc(NC(=O)Nc3ccc(Cl)c(Cl)c3)cc2C1,-0.84%
2,COc1cc(F)c2ncc(Cl)c(CCN3CCC(NCc4cc5c(cn4)OCCO5)CC3)c2c1,41.5%
3,COc1ccc2ncc(F)c(CCN3CCC[C@H](CNCc4ccc5c(n4)NC(=O)CS5)C3)c2n1,5.3%
4,Oc1cccc(-c2nc3cc(C4=NC5CCCCC5N4)ccc3[nH]2)c1 (stereo not given),3.97% and -1.13%
5,NC1CCCN(Cc2ccc(-c3ccc(-c4nc5cc(F)ccc5[nH]4)s3)cc2)C1 (stereo not given),3.22%
6,O=C(/C=C/c1ccc(Cl)c(Cl)c1)NCCCCCN1CCC(NC(=O)NC2CCCCCC2)CC1,1.53%
7,O=S(=O)(NCCCN1CCOCC1)c1ccc2nccc(Nc3ccc(Oc4ccccc4)cc3)c2c1,-0.87%
8,Oc1ccc2[nH]c(-c3cccs3)nc2c1CN1CCC(N2CCCC2)CC1,6.78%
9,O=C(c1cccc(-c2cccc(-c3nc4cc(F)ccc4[nH]3)c2)c1)N1CCCCC1CN1CCC(O)C1 (stereo not given),-0.32%
10,CC(C)(C)c1ccc(CN2CCC(CNC(=O)c3cc(-c4ccccc4Cl)cs3)C2)cc1 (stereo not given),0.05%
11,O=C(Nc1ccc(Cl)c(C(F)(F)F)c1)N[C@H]1CCN(CCCCCNC(=O)C2CC2c2ccc(Cl)c(Cl)c2)C1 (stereo not given in full),1.02%
12,N#Cc1ccccc1C1CCN(C2CCC(Nc3cc(-c4cccnc4)ccn3)CC2)CC1 (stereo not given),1.09%
13,CN(C(=O)Nc1ccc(F)cc1)C1CCN(CCCCCNC(=O)/C=C/c2ccc(Cl)c(Cl)c2)CC1,1.65%
14,CC(C)c1ccc2[nH]c(C(=O)NC3CCC(N4CCCc5ccc(C#N)cc5C4)CC3)cc2c1 (stereo not given),0.9%
15,Oc1ccc(CN2Cc3ccccc3OC3(CCN(Cc4c[nH]c5cnccc45)CC3)C2)cc1,-0.21%
16,Cc1ccc(CON2C(=N)N=C(N)NC2(C)C)cc1C,3.55%
17,COc1cc(Cc2cnc(N)nc2N)cc(OCCCCC2SC(=O)NC2=O)c1OC (stereo not given),0.84%
18,O=C(NCc1cc2c(cc1Cl)OCO2)c1ccc(CNC2CCN(Cc3ccccc3)CC2)cc1,0.96%
19,Cn1cccc1C(=O)Nc1cccc(-c2nn3ccccc3c2-c2ccnc(Nc3ccc4c(c3)OCCO4)n2)c1,9.05%
20,CS(=O)(=O)c1ccc2[nH]c(-c3cc(-c4cccc(F)c4)cnc3N)nc2c1,3.53%

# Target: Glucose transporter (Leishmania mexicana) (UniProt O61059)
# Assay: ST_JUDE_LEISH: Cytotoxicity at 2uM final concentration against transgenic Leishmania Mexicana promastigotes LmGT2 that are glucose transport deficient and complemented with the L. Mexicana glucose transporter 2. Activity is measured by DNA content using SYBR green in vitro
# Format: functional
row,SMILES,inhibition
1,O=C(N[C@H]1CCN(Cc2ccc(OC3CCN(Cc4ccccc4)CC3)c(Cl)c2)C1)c1ccc(Cl)c(Cl)c1,1.75%
2,COC(=O)c1ccc2[nH]cc(C3CCN(CCC4CCN(C(=O)/C=C/c5ccc(Cl)c(Cl)c5)CC4)CC3)c2c1,5.91%
3,COc1ccc(CNCc2cccc(-c3ccc(-c4nc5cccc(C)c5[nH]4)s3)c2)cc1,2.36%
4,O=C(NCCCCCN1CCC(c2c[nH]c3ccccc23)CC1)c1ccc(-c2cccnc2)cc1,1.15%
5,COc1cc(F)c2ncc(Cl)c([C@H](O)CN3CCC(NCc4cc5c(cn4)OCCO5)CC3)c2c1,2.15%
6,CC(C)[C@@H](C(=O)NCc1cccc(C(F)(F)F)c1)N1C(=O)CCC1C(=O)Nc1ccc([N+](=O)[O-])cc1 (stereo not given in full),2.73%
7,Cc1ccc2nc(-c3ccc(C(=O)NC4CCN(Cc5ccccc5)CC4)cc3)[nH]c2c1C,0.84%
8,O=C(NCCCN(Cc1ccc(F)cc1)c1ccccn1)C(c1cc2ccccc2o1)N1CCN(C(c2ccccc2)c2ccccc2)CC1 (stereo not given),1.89%
9,Cc1cc(-c2ccc(NC(=O)Nc3ccc4nccc(N5CCN(C)CC5)c4c3)cc2C)cc(C)n1,8.51%
10,COc1ccc(-c2ccccc2CNc2nc(NCCc3ccc(O)cc3)nc(N3CCNCC3)n2)cc1,0.12%
11,COc1ccc2nccc([C@@H](O)CN3CCC(NCc4cn5cc(F)ccc5n4)CC3)c2c1,-0.13%
12,Fc1cccc(Nc2nc(NCCc3ccc(Cl)cc3)nc(Nc3cccc(F)c3)n2)c1,-4.86%
13,COc1ccc(CN2CCC(N3CC(c4ccccc4)(c4ccccc4)OCC3=O)C2)c(O)c1 (stereo not given),-1.56%
14,COc1ccc(CN(C)CCCCc2ccc(NC(=O)COc3cccc4sc5ccccc5c(=O)c34)cc2)cc1OC,0.59%
15,COc1cccc(C(=O)NCCc2cccc(Cl)c2)c1OCc1ccccc1,-0.7%
16,CC(C)COc1ccc(C(O)C(CN2CCCCC2)c2ccccc2)cc1 (stereo not given),3.27%
17,CCOC(=O)Nc1cc(-c2csc(N=C(N)N)n2)cc([N+](=O)[O-])c1,1.09%
18,COc1ccc(CC2(c3ccc(F)cc3)N=C(N)N(CCCc3cccnc3)C2=O)cc1 (stereo not given),2.08%
19,CCOc1ccc(-c2nonc2NC(=O)c2ccccc2F)cc1OCC,1.47%
20,Cc1cccc2nc(-c3ccc(-c4ccc(NC(=O)Nc5ccc(F)c(F)c5F)cc4)s3)[nH]c12,0.31%

row,SMILES,inhibition
1,CN1CCCc2ccc(NC(=O)Nc3ccc(Cl)c(Cl)c3)cc2C1,-1.33%
2,COc1cc(F)c2ncc(Cl)c(CCN3CCC(NCc4cc5c(cn4)OCCO5)CC3)c2c1,55.4%
3,COc1ccc2ncc(F)c(CCN3CCC[C@H](CNCc4ccc5c(n4)NC(=O)CS5)C3)c2n1,0.75%
4,Oc1cccc(-c2nc3cc(C4=NC5CCCCC5N4)ccc3[nH]2)c1 (stereo not given),2.39% and 0.63%
5,NC1CCCN(Cc2ccc(-c3ccc(-c4nc5cc(F)ccc5[nH]4)s3)cc2)C1 (stereo not given),3.45%
6,O=C(/C=C/c1ccc(Cl)c(Cl)c1)NCCCCCN1CCC(NC(=O)NC2CCCCCC2)CC1,0%
7,O=S(=O)(NCCCN1CCOCC1)c1ccc2nccc(Nc3ccc(Oc4ccccc4)cc3)c2c1,-0.94%
8,Oc1ccc2[nH]c(-c3cccs3)nc2c1CN1CCC(N2CCCC2)CC1,5.89%
9,O=C(c1cccc(-c2cccc(-c3nc4cc(F)ccc4[nH]3)c2)c1)N1CCCCC1CN1CCC(O)C1 (stereo not given),0.51%
10,CC(C)(C)c1ccc(CN2CCC(CNC(=O)c3cc(-c4ccccc4Cl)cs3)C2)cc1 (stereo not given),1.29%
11,O=C(Nc1ccc(Cl)c(C(F)(F)F)c1)N[C@H]1CCN(CCCCCNC(=O)C2CC2c2ccc(Cl)c(Cl)c2)C1 (stereo not given in full),-0.67%
12,N#Cc1ccccc1C1CCN(C2CCC(Nc3cc(-c4cccnc4)ccn3)CC2)CC1 (stereo not given),2.26%
13,CN(C(=O)Nc1ccc(F)cc1)C1CCN(CCCCCNC(=O)/C=C/c2ccc(Cl)c(Cl)c2)CC1,2.01%
14,CC(C)c1ccc2[nH]c(C(=O)NC3CCC(N4CCCc5ccc(C#N)cc5C4)CC3)cc2c1 (stereo not given),1.58%
15,Oc1ccc(CN2Cc3ccccc3OC3(CCN(Cc4c[nH]c5cnccc45)CC3)C2)cc1,-3.09%
16,Cc1ccc(CON2C(=N)N=C(N)NC2(C)C)cc1C,3.93%
17,COc1cc(Cc2cnc(N)nc2N)cc(OCCCCC2SC(=O)NC2=O)c1OC (stereo not given),1.34%
18,O=C(NCc1cc2c(cc1Cl)OCO2)c1ccc(CNC2CCN(Cc3ccccc3)CC2)cc1,0.48%
19,Cn1cccc1C(=O)Nc1cccc(-c2nn3ccccc3c2-c2ccnc(Nc3ccc4c(c3)OCCO4)n2)c1,-1.17%
20,CS(=O)(=O)c1ccc2[nH]c(-c3cc(-c4cccc(F)c4)cnc3N)nc2c1,3.04%

# Source: ChEMBL document CHEMBL3433997, “St. Jude Leishmania screening dataset” (2016)
